Test results taken from PubChem BioAssay.
Active and inactive are the calls of the source.

Experiments:
[1] = small molecules captured by biotinylated probe aFSTL3 – biochemical, small-molecule microarray, fluorescence 635/667, stem cell growth factor project, primary screen (AID 1064); conditions: higher = more signal;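 note: measures binding of the biotinylated anti-FSTL3 antibody to printed compounds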
[2] = binders from COS7 lysate, DM2A8 probe, primary screen, torsin A project, cell lysate, small-molecule microarray, fluorescence 635/667 (AID 1065); conditions: higher = more signal, COS7 lysate expressing mutant human TOR1A
[3] = small molecules captured by biotinylated probe aFGF2 – biochemical, small-molecule microarray, fluorescence 635/667, stem cell growth factor project, primary screen (AID 1067); conditions: higher = more signal;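 note: measures binding of biotinylated aFGF2 protein to printed compounds on slides; z-score merges feature fluorescence and signal-to-noise across triplicate slides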
[4] = small molecules captured by biotinylated probe aFGF10 – biochemical, small-molecule microarray, fluorescence 635/667, stem cell growth factor project, primary screen (AID 1071); conditions: higher = more signal;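 note: score merges 667 nm spot intensity and signal to noise from triplicate slides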
[5] = biological target: Neurogenic locus notch homolog protein 2 (Homo sapiens) (UniProt Q04721); assay: small molecules binding Notch2 protein – biochemical, small-molecule microarray, 635 nm fluorescence, stem cell growth factors, primary screen (AID 1073); conditions: higher = more signal
Chain of Neurogenic locus notch homolog protein 2 (Homo sapiens) (Q04721 whole entry, looked up, canonical isoform): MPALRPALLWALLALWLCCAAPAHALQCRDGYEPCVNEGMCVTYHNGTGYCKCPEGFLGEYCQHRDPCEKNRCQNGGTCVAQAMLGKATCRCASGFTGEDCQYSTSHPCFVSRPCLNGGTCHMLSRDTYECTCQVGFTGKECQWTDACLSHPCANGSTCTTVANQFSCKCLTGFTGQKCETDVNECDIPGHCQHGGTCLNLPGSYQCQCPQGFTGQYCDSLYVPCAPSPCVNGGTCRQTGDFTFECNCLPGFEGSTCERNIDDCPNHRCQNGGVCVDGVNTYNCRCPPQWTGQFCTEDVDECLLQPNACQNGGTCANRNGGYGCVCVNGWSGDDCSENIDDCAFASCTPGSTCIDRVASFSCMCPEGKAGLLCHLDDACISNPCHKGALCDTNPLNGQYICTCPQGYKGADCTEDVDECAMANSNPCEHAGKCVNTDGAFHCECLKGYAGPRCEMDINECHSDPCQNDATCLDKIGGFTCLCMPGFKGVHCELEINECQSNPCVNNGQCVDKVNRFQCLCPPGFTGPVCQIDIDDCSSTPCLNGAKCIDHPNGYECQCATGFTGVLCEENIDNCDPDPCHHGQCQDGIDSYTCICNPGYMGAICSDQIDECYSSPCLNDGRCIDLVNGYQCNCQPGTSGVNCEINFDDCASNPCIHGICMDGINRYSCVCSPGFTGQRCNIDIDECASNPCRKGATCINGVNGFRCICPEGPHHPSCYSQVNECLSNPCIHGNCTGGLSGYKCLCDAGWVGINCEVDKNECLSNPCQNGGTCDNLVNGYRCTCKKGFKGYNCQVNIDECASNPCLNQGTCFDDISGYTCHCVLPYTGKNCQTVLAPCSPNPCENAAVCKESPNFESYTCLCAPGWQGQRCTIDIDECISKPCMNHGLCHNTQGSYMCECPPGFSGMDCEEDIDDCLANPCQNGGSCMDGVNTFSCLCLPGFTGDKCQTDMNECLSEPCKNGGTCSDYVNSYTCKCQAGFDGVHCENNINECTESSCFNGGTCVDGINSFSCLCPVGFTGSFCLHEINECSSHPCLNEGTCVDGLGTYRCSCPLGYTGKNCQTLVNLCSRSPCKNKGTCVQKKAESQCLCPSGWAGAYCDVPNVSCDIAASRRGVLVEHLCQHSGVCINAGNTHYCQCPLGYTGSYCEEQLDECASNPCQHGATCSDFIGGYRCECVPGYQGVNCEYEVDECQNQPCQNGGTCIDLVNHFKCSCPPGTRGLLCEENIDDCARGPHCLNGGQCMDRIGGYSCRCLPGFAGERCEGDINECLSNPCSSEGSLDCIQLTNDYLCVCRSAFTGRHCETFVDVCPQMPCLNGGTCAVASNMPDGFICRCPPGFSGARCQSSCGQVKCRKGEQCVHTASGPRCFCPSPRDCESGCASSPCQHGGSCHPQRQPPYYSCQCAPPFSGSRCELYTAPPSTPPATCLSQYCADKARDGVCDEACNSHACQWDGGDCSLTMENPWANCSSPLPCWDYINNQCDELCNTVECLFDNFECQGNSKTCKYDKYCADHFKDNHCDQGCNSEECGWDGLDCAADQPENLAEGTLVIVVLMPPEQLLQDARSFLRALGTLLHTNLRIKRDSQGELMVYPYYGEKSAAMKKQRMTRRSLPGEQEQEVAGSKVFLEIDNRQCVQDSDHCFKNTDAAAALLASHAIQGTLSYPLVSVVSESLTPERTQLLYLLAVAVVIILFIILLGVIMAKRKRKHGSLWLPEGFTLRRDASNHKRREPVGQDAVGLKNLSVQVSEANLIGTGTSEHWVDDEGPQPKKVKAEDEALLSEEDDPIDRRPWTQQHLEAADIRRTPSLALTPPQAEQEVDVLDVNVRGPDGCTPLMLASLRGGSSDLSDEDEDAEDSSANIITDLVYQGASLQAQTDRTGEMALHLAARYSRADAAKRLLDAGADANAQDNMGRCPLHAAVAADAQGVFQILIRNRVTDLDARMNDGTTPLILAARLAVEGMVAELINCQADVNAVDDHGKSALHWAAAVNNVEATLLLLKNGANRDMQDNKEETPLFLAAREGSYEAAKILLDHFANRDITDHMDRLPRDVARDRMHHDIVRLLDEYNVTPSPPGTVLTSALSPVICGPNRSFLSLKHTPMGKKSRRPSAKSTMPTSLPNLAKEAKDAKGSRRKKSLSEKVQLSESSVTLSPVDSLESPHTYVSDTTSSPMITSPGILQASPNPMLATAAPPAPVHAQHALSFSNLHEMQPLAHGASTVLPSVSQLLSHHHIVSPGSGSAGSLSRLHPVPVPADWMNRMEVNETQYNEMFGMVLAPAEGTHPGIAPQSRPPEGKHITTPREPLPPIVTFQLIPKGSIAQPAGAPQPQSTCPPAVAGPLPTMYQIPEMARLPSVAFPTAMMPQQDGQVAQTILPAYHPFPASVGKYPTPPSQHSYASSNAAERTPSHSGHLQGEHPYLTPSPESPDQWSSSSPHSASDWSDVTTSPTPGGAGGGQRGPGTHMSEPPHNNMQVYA

[6] = biological target: Pro-neuregulin-1, membrane-bound isoform (Homo sapiens) (UniProt Q02297); assay: small molecules binding neuregulin-1 protein – biochemical, small-molecule microarray, fluorescence 635/667, psychiatric disease protein project, primary screen (AID 1075); conditions: NRG1 binding, 635 nm fluorescence, higher = more signal;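 note: score combines 667 nm spot fluorescence with signal to noise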
Chain of Pro-neuregulin-1, membrane-bound isoform (Homo sapiens) (Q02297 whole entry, looked up, the tested form may be a part, canonical isoform): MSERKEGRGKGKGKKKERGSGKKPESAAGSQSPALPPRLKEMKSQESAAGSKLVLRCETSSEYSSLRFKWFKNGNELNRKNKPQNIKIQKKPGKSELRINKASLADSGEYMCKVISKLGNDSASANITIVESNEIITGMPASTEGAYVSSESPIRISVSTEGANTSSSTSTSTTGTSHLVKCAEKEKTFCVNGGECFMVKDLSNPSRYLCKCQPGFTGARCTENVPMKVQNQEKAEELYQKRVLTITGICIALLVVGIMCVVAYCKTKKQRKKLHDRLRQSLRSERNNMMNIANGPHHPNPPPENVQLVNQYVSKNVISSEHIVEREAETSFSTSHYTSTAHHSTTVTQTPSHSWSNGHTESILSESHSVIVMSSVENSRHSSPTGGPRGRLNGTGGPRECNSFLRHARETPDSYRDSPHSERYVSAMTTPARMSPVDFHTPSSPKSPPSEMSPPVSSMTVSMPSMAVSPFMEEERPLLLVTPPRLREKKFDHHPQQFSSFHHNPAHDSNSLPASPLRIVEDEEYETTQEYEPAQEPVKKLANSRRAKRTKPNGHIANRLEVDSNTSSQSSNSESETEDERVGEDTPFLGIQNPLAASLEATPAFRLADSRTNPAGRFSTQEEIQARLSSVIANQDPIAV

[7] = test system: Neuregulin-1 EGF-like domain; assay: small molecules binding NRG1 EGF domain – biochemical, small-molecule microarray, 635 nm fluorescence, primary screen (AID 1081); conditions: higher = more signal;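 note: binding of the protein to compounds printed on small-molecule microarray slides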
[8] = FRG1 expression reporter modulators in myotubes – cell-based, C2C12 myotubes, firefly/Renilla luciferase, luminescence, FRG1 inhibition for FSHD, primary screen (AID 1084); conditions: FRG1 promoter luciferase, higher = more signal, called active from +8 up or from −8 down
[9] = small molecules captured by biotinylated probe aFST – biochemical, small-molecule microarray, fluorescence 635/667, stem cell growth factor project, primary screen (AID 1086); conditions: higher = more signal;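 note: score merges 667 nm fluorescence with signal-to-noise of each printed compound spot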
[10] = binders of probe aHhip on microarray, primary screen, stem cell growth factor project, biochemical, small-molecule microarray, fluorescence 635/667 (AID 1087); conditions: higher = more signal;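 note: score merges spot fluorescence at 667nm with spot signal to noise ratio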
[11] = test system: PRMT1 (protein arginine N-methyltransferase 1); assay: small molecules binding arginine methyltransferase PRMT1 – biochemical, small-molecule microarray, 635 nm fluorescence, primary screen (AID 1088); conditions: higher = more signal;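 note: binding of Prmt1 protein to compounds spotted on small-molecule microarray slides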
[12] = growth effects on S. cerevisiae YJM789 – YJM789 clinical isolate, OD600, 24 h, basal, primary screen (AID 1089); conditions: higher = more signal, called active from +8 up or from −8 down;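 note: growth of clinical yeast isolate S. cerevisiae YJM 789 seeded 1000 cells per well; test concentration not given here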
[13] = S. pombe growth modifiers, basal conditions – strain 972, OD600, 24 h, no modulator, primary screen (AID 1090);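 note: basal condition with compound alone and no growth modifier present; test concentration not given here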; conditions: S. pombe 972 growth, higher = more signal, called active from +8 up or from −8 down
[14] = budding yeast growth modifiers under rapamycin – strain BY4716, OD600, 96 h, primary screen (AID 1091); note: test concentration not given here; conditions: S. cerevisiae BY4716 + rapamycin, higher = more signal, called active from +8 up or from −8 down
[15] = biological target: Torsin-1A-interacting protein 2 (Homo sapiens) (UniProt Q8NFQ8); assay: small molecules binding lysate-expressed LULL1 – cell lysate, human LULL1 lysate, 635/667 nm fluorescence, primary screen (AID 1092); conditions: small-molecule microarray, hLULL1 lysate binding, 635 nm fluorescence; higher = more signal;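 note: probe is lysate of COS7 cells overexpressing human LULL1; score merges per-feature 667 nm fluorescence with signal-to-noise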
Chain of Torsin-1A-interacting protein 2 (Homo sapiens) (Q8NFQ8 whole entry, looked up): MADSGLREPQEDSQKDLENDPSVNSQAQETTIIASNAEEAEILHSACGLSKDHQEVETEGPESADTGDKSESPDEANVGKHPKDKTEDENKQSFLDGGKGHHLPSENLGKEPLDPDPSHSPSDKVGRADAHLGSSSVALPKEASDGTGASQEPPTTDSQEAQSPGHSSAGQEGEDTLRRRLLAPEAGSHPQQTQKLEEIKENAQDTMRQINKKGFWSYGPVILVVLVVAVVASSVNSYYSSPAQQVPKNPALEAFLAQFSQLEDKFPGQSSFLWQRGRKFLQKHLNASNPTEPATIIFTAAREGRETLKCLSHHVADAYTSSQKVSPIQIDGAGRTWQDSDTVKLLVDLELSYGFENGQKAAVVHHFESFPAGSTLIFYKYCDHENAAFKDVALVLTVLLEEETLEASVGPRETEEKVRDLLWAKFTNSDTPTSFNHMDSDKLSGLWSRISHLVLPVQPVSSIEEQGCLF

[16] = optical density change of DRC41 E. coli – strain DRC41, OD650, 24 h, E. coli filamentation project, primary screen (AID 1093);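 note: MC1000 strain lacking acrAB efflux and sulA so SOS filamentation is blocked; test concentration not given here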; conditions: E. coli DRC41 growth, higher = more signal, called active from +8 up or from −8 down
[17] = probe aLefty2 binding to arrayed compounds – biochemical, biotinylated probe, 635/667 nm fluorescence, primary screen (AID 1094); conditions: small-molecule microarray, higher = more signal;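 note: score merges spot fluorescence near 667 nm with spot signal-to-noise ratio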
[18] = test system: Noggin (protein binding on small-molecule microarray); assay: small molecules binding Noggin protein – biochemical, 635/667 nm fluorescence, primary screen (AID 1095); conditions: 635 nm fluorescence, higher = more signal;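 note: score merges 667 nm feature fluorescence with signal to noise over triplicate slides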
[19] = biological target: Neurogenic locus notch homolog protein 3 (Homo sapiens) (UniProt Q9UM47); assay: small molecules binding NOTCH3 protein – biochemical, 635/667 nm fluorescence, primary screen (AID 1096); conditions: small-molecule microarray, 635 nm fluorescence, higher = more signal
[20] = probe aEGFR binding to arrayed compounds – biochemical, biotinylated probe, 635/667 nm fluorescence, primary screen (AID 1097); conditions: small-molecule microarray, higher = more signal;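 note: probe is a biotinylated anti-EGFR antibody binding compounds printed on slides; score combines fluorescence near 667 nm and signal to noise of each spot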

SMILES | composite z-score [1] | composite z-score [2] | composite z-score [3] | composite z-score [4] | composite z-score [5] | composite z-score [6] | composite z-score [7] | z-score [8] | composite z-score [9] | composite z-score [10] | composite z-score [11] | z-score [12] | z-score [13] | z-score [14] | composite z-score [15] | z-score [16] | composite z-score [17] | composite z-score [18] | composite z-score [19] | composite z-score [20]
CC(c1ccccc1)C(O)C1C=CC2C(=O)N(c3ccccc3)C(=O)C2N1Nc1ccccc1F (stereo not given) | -0.0296 | 0.267 | 0.0786 | 0.26 | 0.917 | 1.28 | 0.679 | 0.985 (inactive) | 1.34 | -0.191 | 1.26 | -1.11 (inactive) | 1.15 (inactive) | -1.99 (inactive) | 2.87 | 0.198 (inactive) | 0.0841 | -0.138 | 1.14 | -0.0192
C=CCC(OC(C)=O)[C@@H]1[C@@H](N(Cc2cc3ccccc3o2)C(=O)c2cccc3ccccc23)c2cc(OCCCO)ccc2N1C(=O)Cc1ccc2ccccc2c1 (stereo not given in full) | -0.0977 | 0.0901 | -0.0383 | 0.0537 | -0.127 | 0.144 | 0.195 | -2.3 (inactive) | 0.309 | 0.0749 | 0.37 | 0.263 (inactive) | 0.246 (inactive) | 0.445 (inactive) | 0.797 | 0.117 (inactive) | -0.0898 | -0.233 | -0.164 | -0.123
CC(C)C(CO)N1C(=O)[C@@H]2[C@H]3C(=O)OCC=C[C@H]3OC23C=CCN(c2ccc4ccccc4c2)C(=O)[C@@H]13 (stereo not given in full) | 0.316 | -0.377 | -0.169 | -0.134 | -1.13 | 0.187 | -0.111 | 0.125 (inactive) | -0.527 | 0.0373 | -0.382 | 0.523 (inactive) | -0.494 (inactive) | 1.17 (inactive) | 0.607 | 0.0732 (inactive) | -0.192 | -1.21 | -0.319 | -0.127
[N-]=[N+]=Nc1ccccc1[C@@H]1OC(c2ccc(OCCCO)cc2)=N[C@]1(CCS(=O)(=O)c1ccccc1)C(=O)O | 0.0639 | 0.459 | 0.079 | 0.839 | 1.57 | 1.53 | 0.862 | 3.39 (inactive) | 0.912 | 0.151 | 1.56 | 1.57 (inactive) | -3.97 (inactive) | -1.63 (inactive) | 3.39 | 0.777 (inactive) | -0.013 | 0.61 | 1.01 | 0.172
COc1ccc([Si](C)(C)[C@H]2[C@H](CC(=O)N(CCO)Cc3ccccc3)O[C@@]3(C(=O)N(Cc4cccc(N5C(=O)c6cccc7cccc5c67)c4)c4ccccc43)[C@@H]2C)cc1 | -0.184 | 0.199 | -0.0664 | 0.202 | -0.588 | 0.824 | 1.2 | -3.13 (inactive) | -0.246 | -0.236 | 1.19 | -1.64 (inactive) | -0.897 (inactive) | 2.79 (inactive) | 1.72 | 1.02 (inactive) | -0.0158 | 0.315 | 0.228 | -0.378
C=C[C@@H](C)[C@@H](OC(=O)Nc1ccc(OC)cc1)c1ccc(O)c2ccccc12 | -0.262 | 0.173 | -0.0423 | 0.245 | -0.11 | 0.543 | 1.03 | 2.58 (inactive) | 0.105 | -0.128 | 0.906 | -24.7 (active) | -20.9 (active) | -3.73 (inactive) | 1.15 | 1.02 (inactive) | -0.17 | 1.15 | 0.514 | -0.116
[N-]=[N+]=NCc1ccccc1[C@@H]1OC(c2ccc(OCCCO)cc2)=N[C@]1(Cc1ccccc1N=[N+]=[N-])C(N)=O | 0.209 | -0.523 | -0.156 | 0.385 | 1.66 | 2.08 | 1.27 | 0.722 (inactive) | 1.25 | -0.0994 | 1.55 | -0.0556 (inactive) | -1.33 (inactive) | -0.91 (inactive) | 3.29 | 0.43 (inactive) | 0.361 | 0.37 | 1.04 | 0.171
CN(C)CCCCCCNC(=O)[C@@H]1C[C@@H]2C(=O)NCC(=O)N2[C@@H]1c1cccc(OCCO)c1 | -0.131 | 1.37 | 0.153 | 0.816 | 1.14 | 0.346 | 1.26 | 2.12 (inactive) | 0.555 | 0.164 | 1.53 | 0.116 (inactive) | -0.192 (inactive) | 0.191 (inactive) | 3.07 | 0.121 (inactive) | 0.164 | 1.17 | 1.03 | 0.0225
CC(=O)n1cc(C(O)C2C=CC3C(=O)N(c4ccccc4)C(=O)C3N2Nc2ccc(C#N)cc2)c2ccccc21 (stereo not given) | -0.0594 | -0.234 | 0.106 | 0.794 | 1.5 | 1.8 | 1.29 | 0.471 (inactive) | 0.296 | 0.0373 | 1.33 | -0.589 (inactive) | 1.09 (inactive) | 1.85 (inactive) | 3.4 | -0.795 (inactive) | 0.401 | -0.244 | 0.48 | -0.0804
CC(C)[Si]1(C(C)C)O[C@@H](c2ccccc2)c2cc(-c3ccc(-c4ccc(Cl)c(Cl)c4)o3)nc(CCc3ccccc3)c21 | 0.662 | -0.56 | -0.16 | -0.641 | -0.868 | -0.345 | -0.314 | 0.838 (inactive) | -0.363 | 0.269 | 0.324 | 0.149 (inactive) | -2.2 (inactive) | 3.08 (inactive) | 0.883 | -0.823 (inactive) | -0.126 | -1.37 | -1.78 | -0.248
[N-]=[N+]=Nc1ccccc1[C@@H]1OC(c2ccc(OCCCO)cc2)=N[C@]1(CCS(=O)(=O)c1ccccc1)C(=O)N1CCCCC1 | 1.78 | 1.25 | 0.206 | 0.77 | 1.6 | 1.37 | 1.29 | -1.72 (inactive) | 1.18 | -0.249 | 1.56 | 0.436 (inactive) | 1.15 (inactive) | 2.83 (inactive) | 2.83 | 0.106 (inactive) | 0.799 | 0.237 | 1.05 | 0.292
